The panel holds about 83,000 compounds, 20% with a hit somewhere; the sample as a whole holds those more often.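 Method: cells in 96-well plates; compound added at one concentration; 48 h incubation; percent growth measured; values under 10 scored active.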 Activity calls are given as the source filed them.
Columns and labels:
Assay in all cases: NCI-60 one-dose screen, 48 h (100 = growth as untreated, 0 = no growth, -100 = all killed)
Details in all cases: 10 µM unless noted
[1] = test system: NCI-H23 lung
[2] = test system: NCI-H226 lung
[3] = test system: NCI-H322M lung
[4] = test system: HOP-62 NSCLC
[5] = test system: NCI-H460 lung
[6] = test system: NCI-H522 lung
[7] = test system: A549/ATCC NSCLC
[8] = test system: 786-0 renal
[9] = test system: COLO 205 colon
[10] = test system: DU-145 prostate
[11] = test system: K-562 leukemia
[12] = test system: MALME-3M melanoma
[13] = test system: MDA-MB-231 breast
[14] = test system: RXF 393 renal
[15] = test system: SF-268 CNS
[16] = test system: SF-295 CNS
[17] = test system: SF-539 CNS
[18] = test system: UACC-257 melanoma
[19] = test system: M14 melanoma
[20] = test system: HCT-15 colon

Measured: growth

CCCc1cc(=O)n2c(C(=O)Nc3ccccc3OC)c(C(=O)Nc3ccc(F)cc3)sc2n1
inactive: [1] 63% [30 µM] | [2] 62.3% [30 µM] | [3] 57.9% [30 µM] | [5] 44.6% [30 µM] | [6] 46.7% [30 µM] | [7] 16.1% [30 µM] | [8] 36.2% [30 µM] | [9] 72.5% [30 µM] | [10] 53.9% [30 µM] | [12] 64.1% [30 µM] | [13] 58.3% [30 µM] | [18] 76.3% [30 µM] | [19] 80.6% [30 µM] | [20] 79% [30 µM]
active: [4] -16.7% [30 µM] | [11] 3.51% [30 µM] | [14] -19.5% [30 µM] | [15] -16.3% [30 µM] | [16] -18.7% [30 µM] | [17] -47% [30 µM]

C=CC1=C(C(=O)O)N2C(=O)[C@@H](NC(=O)/C(=N\O)c3csc(N)n3)[C@H]2SC1 (stereo in doubt)
inactive: [1] 96% | [2] 101% | [3] 109% | [4] 105% | [5] 105% | [6] 106% | [7] 99.4% | [8] 105% | [9] 103% | [10] 113% | [11] 104% | [12] 111% | [13] 105% | [14] 117% | [15] 108% | [16] 104% | [17] 95.2% | [18] 96.3% | [19] 114% | [20] 105%

COC1CC2CCC(C)C(O)(O2)C(=O)C(=O)N2CCCCC2C(=O)OC(C(C)CC2CCC(O)C(OC)C2)CC(=O)C(C)C=C(C)C(O)C(OC)C(=O)C(C)CC(C)/C=C/C=C/C=C1C (stereo not drawn)
inactive: [1] 49.2% | [2] 48.6% | [3] 39.4% | [4] 51.3% | [5] 43.1% | [6] 42.7% | [7] 36.8% | [8] 43% | [9] 64.7% | [10] 42% | [11] 70.4% | [12] 21.1% | [13] 52.4% | [14] 20.4% | [15] 57.2% | [16] 16.6% | [17] 35.8% | [18] 50.8% | [19] 48.5% | [20] 46.2%

CN1C(=O)/C(=C/c2nc(-c3cccc(F)c3)n3ccccc23)c2ccccc21
inactive: [1] 83.7% | [2] 84.4% | [3] 80.8% | [4] 80.7% | [5] 56.1% | [6] 40% | [7] 44.9% | [8] 70.7% | [9] 93% | [10] 82.6% | [11] 79.7% | [12] 57.6% | [13] 61.3% | [14] 66.2% | [15] 92% | [16] 87.4% | [17] 71.4% | [18] 79.1% | [19] 73.1% | [20] 93%

Cc1cc(C(C)(C)c2cc(C)c(O)c(CN(C)C)c2)cc(CN(C)C)c1O
inactive: [1] 105% | [2] 96.5% | [3] 70.7% | [4] 99.8% | [5] 101% | [6] 85.7% | [7] 97.7% | [8] 73.1% | [9] 89% | [10] 97.1% | [11] 76.6% | [12] 57.7% | [13] 59.5% | [14] 61.5% | [15] 101% | [16] 100% | [17] 80.3% | [18] 85% | [19] 77.7% | [20] 80.8%

O=C(Nc1ccc(Cl)cc1)Nc1ccc(Nc2nncc3ccccc23)cc1
active: [5] 9.89% | [11] 9.49%
inactive: [1] 12.5% | [2] 33.3% | [3] 64.3% | [4] 38.7% | [6] 11.9% | [7] 20.1% | [8] 50.4% | [9] 18.6% | [10] 33.7% | [12] 38.5% | [13] 36.6% | [14] 65.7% | [15] 42.4% | [16] 17.8% | [17] 33% | [18] 15.3% | [19] 19.3% | [20] 18.3%

NC(=Nc1ccccc1)SCCCCSC(N)=Nc1ccccc1
inactive: [1] 71.2% | [2] 95% | [3] 85.2% | [4] 82.2% | [5] 101% | [6] 79.1% | [7] 85.1% | [8] 79.5% | [9] 125% | [10] 93.5% | [11] 44.5% | [12] 102% | [13] 67.5% | [14] 73.6% | [15] 90% | [16] 77.5% | [17] 114% | [18] 101% | [19] 84.6% | [20] 83.1%

CC(C)[C@H]1CC[C@H]2[C@@H](CC[C@H]3[C@](C)(CN)CCC[C@]23C)C1
active: [5] -66.1% | [9] -82.6%
inactive: [1] 88.4% | [2] 105% | [3] 15.3% | [4] 56.3% | [6] 80% | [7] 87% | [8] 72.9% | [10] 11.2% | [11] 18.7% | [12] 83% | [13] 63.6% | [14] 86.9% | [15] 53.5% | [16] 80.5% | [17] 98.8% | [18] 108% | [19] 93%

CC(C)C(=O)Cc1cnccn1
inactive: [1] 93.7% | [2] 110% | [3] 103% | [4] 106% | [5] 103% | [6] 109% | [7] 96.5% | [8] 109% | [9] 113% | [10] 111% | [11] 114% | [12] 111% | [13] 119% | [14] 106% | [15] 114% | [16] 91% | [17] 105% | [18] 97.8% | [19] 112% | [20] 107%

COc1ccc(Cn2cc3c(c2-c2ccccc2)CCc2cncnc2-3)cc1
inactive: [1] 69.9% | [2] 72.1% | [3] 110% | [4] 61.1% | [5] 27% | [6] 26.1% | [7] 46.6% | [8] 57.3% | [9] 45.5% | [10] 72.9% | [11] 22.1% | [12] 26.9% | [13] 50% | [14] 55.3% | [15] 63.1% | [16] 24.3% | [17] 59.7% | [18] 74.9% | [19] 24.5% | [20] 45.3%

N=c1ccn2c(n1)O[C@@H]1[C@@H](O)[C@H](CO)O[C@@H]12
active: [19] -1.79%
inactive: [1] 33.3% | [2] 92.4% | [3] 82.2% | [4] 47.7% | [5] 12.3% | [6] 39.4% | [7] 22.2% | [8] 31.1% | [9] 49.3% | [10] 51.4% | [11] 67.1% | [12] 59.1% | [13] 91.7% | [14] 96.4% | [15] 65.8% | [16] 88.7% | [17] 98.4% | [18] 70.3% | [20] 64.4%

COc1ccc2c(c1)C(=O)/C(=C/c1ccc([N+](=O)[O-])s1)O2
inactive: [2] 60% | [3] 11.4% | [4] 35.2% | [8] 28.1% | [10] 43.8%
active: [1] 7.22% | [5] -3.34% | [6] -86.4% | [7] 8.34% | [9] -64.7% | [11] 3.01% | [12] -46.3% | [13] -71.1% | [14] -63% | [15] -72.7% | [16] 5.53% | [17] -46.2% | [18] -0.975% | [19] -20.6%

O=C(Nc1ncc([N+](=O)[O-])s1)c1cccc([N+](=O)[O-])c1
inactive: [2] 29.3% | [3] 35.9% | [4] 25.3% | [5] 43.4% | [7] 81.8% | [8] 18% | [9] 77% | [10] 84.6% | [11] 23.3% | [12] 40.3% | [13] 62.3% | [14] 25.1% | [15] 64.2% | [16] 23.3% | [17] 28.4% | [18] 58.6% | [19] 44% | [20] 47.8%
active: [1] 9.05% | [6] 8.27%

O=C1C[C@@H]2/C(=C(O)\C=C\c3ccccc3)C(=O)C=C[C@@H]2O1
active: [4] 2.64% | [6] -66.3% | [8] -46.7% | [9] -73.4% | [10] -16.8% | [12] -35.1% | [13] -45.7% | [14] -92.9% | [17] -43.3% | [18] -43.4% | [19] -65.9% | [20] -7.83%
inactive: [1] 77% | [2] 39.9% | [3] 26.1% | [5] 12.1% | [7] 36.7% | [11] 14.3% | [15] 11.6% | [16] 71.2%

C[C@]12CC[C@@H]3c4ccc(O)c([N+](=O)[O-])c4CC[C@H]3[C@@H]1CC[C@@H]2NS(=O)(=O)c1cccc(Br)c1
inactive: [1] 28% | [2] 62.4% | [3] 53.8% | [4] 78.3% | [5] 20% | [7] 19% | [8] 42.8% | [9] 101% | [10] 52.7% | [12] 31.1% | [13] 26.7% | [14] 10.4% | [15] 36.2% | [16] 53.2% | [17] 67.5% | [18] 49.1% | [19] 43.4% | [20] 26.7%
active: [6] -50.4% | [11] 8.39%
